This assay relates to CG7945. Kind of assay: MAPPIT interaction score (arbitrary units); higher = stronger binary interaction signal, active = hit call of the paper. The settings on record: MAPPIT configuration: N-C; pair source set: Lit-BM-16. The method, then:
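MAPPIT in HEK293T cells: Drosophila bait and prey ORFs (from the FlyBi ORF collection) were co-transfected in quadruplicate, with two wells stimulated by erythropoietin. Interaction-dependent JAK-STAT activation was read out with a STAT-responsive firefly luciferase reporter. Positive calls use the 99th percentile of random reference set (RRS) scores within each batch […]. Batches Dvs01 and Dvs02 used the N-N configuration and Dvs04 the N-C configuration. Pairs come from FlyBi screens, CuraGen, DPiM, Finley Y2H, Lit-BM-16, Lit-BS-16 and RRS.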
Turning to DnaJ-1, the MAPPIT interaction score is 1.15 (inactive).

The record behind these values is the supplement of paper PMC10105736.
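Also: HEK293T cells with Epo stimulation, STAT-responsive firefly luciferase reporter, fold induction versus unstimulated cells divided by the larger fold induction of two negative controls lacking either bait or prey.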
